Screens (PubChem)
TDP1 block = qHTS Assay for Inhibitors of Tyrosyl-DNA Phosphodiesterase (TDP1) | Potency, µM (titrated, usually from 130 µM), actives largely listed as inhibitors | recombinant TDP1, AlphaScreen DNA substrate cleavage | 350,000 compounds, 0.28% hits | AID 485290, 2010; also: nearly all actives have a fitted effect of over 40% in size
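Compounds were preincubated with Tdp1 (1 nM final) for 15 min at room temperature before substrate (15 nM final) started a 5 min reaction; beads (10 ug/ml final) were then added for 10 min before AlphaScreen detection.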
Pol eta inh-1 = qHTS for Inhibitors of Polymerase Eta; DNA polymerase eta (Homo sapiens), Q9Y253; recombinant Pol eta, fluorescent DNA replication assay; Potency, µM (series often up to 114 µM), most hits filed as inhibitors; 390,000 compounds, 1.2% hits; AID 588591, 2011
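Pol eta (10 nM) was preincubated with compounds for 15 min at room temperature, after which fluorescent replication substrate (50 nM final) was added to start the reaction. Fluorescence was read kinetically at 0 and 10 min.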
Pol kappa inh-1 = qHTS for Inhibitors of Polymerase Kappa; Potency, µM (top dose mostly 107 µM), hits mostly inhibitors; AID 588579, 2011; purified Pol kappa, fluorescent DNA synthesis assay, 10 min; 400,000 compounds, 0.53% hits
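Kinetic fluorescence screen: compound preincubated 15 min RT with 10 nM enzyme; 50 nM substrate (final) initiates; reads at 0/10 min.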
Pol iota inh = qHTS for Inhibitors of Polymerase Iota. DNA polymerase iota (Homo sapiens), Q9UNA4. 390,000 compounds, 1% hits. Pol iota fluorescent replication assay, 10 min. Potency, µM (series often up to 115 µM), usual class: inhibitors
Target sequence (Q9UNA4 whole entry, looked up): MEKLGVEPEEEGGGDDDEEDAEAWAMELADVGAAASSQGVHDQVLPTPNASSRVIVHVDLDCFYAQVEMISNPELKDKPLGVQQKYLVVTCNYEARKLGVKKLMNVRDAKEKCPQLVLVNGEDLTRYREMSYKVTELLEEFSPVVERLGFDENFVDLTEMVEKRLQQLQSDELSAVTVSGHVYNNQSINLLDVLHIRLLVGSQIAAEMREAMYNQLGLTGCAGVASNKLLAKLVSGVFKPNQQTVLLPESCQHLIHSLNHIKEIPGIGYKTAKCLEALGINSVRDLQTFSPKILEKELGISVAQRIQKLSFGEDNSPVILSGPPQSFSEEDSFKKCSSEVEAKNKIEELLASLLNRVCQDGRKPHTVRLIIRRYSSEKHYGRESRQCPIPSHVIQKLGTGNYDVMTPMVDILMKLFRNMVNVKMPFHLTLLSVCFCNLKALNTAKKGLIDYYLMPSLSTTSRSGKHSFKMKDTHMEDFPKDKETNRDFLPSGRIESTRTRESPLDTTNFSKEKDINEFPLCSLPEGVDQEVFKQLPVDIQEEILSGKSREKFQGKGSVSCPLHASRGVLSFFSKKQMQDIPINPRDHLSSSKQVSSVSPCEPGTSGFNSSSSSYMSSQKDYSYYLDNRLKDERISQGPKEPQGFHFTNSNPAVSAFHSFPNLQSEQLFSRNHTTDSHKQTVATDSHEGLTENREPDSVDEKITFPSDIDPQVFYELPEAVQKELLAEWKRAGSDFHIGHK
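Fluorescent replication assay read twice, at 0 min and 10 min after adding 50 nM (final) substrate. Enzyme (10 nM) and compounds were first incubated 15 min at room temperature; enzyme-free buffer wells were negative controls.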
Pol beta inh = qHTS Assay for Inhibitors of DNA Polymerase Beta; P06746; Pol beta primer extension/strand displacement, fluorescence kinetic; Potency, µM (titrated, usually from 114 µM), usual class: inhibitors; 340,000 compounds, 1.3% hits; AID 485314, 2010
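Enzyme-only controls used 10 nM Pol beta; buffer lacking enzyme served as negative control. Compound preincubated 15 min, then 50 nM substrate added; 0 and 10 min reads at room temperature.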
GALK inh confirm = Confirmation Assay for Inhibitors of Human Galactokinase (GALK). shares compounds with Pol eta inh-1. purified GALK, Kinase-Glo ATP depletion luminescence. Potency, µM (doses to about 115 µM), actives largely listed as inhibitors. 150 compounds, 70% hits. AID 2015, 2009
GALK redox cs = Confirmatory Assay for Inhibitors of Human Galactokinase (GALK): Phenol-HRP redox assay counterscreen. Potency, µM (titrated, usually from 115 µM), actives largely listed as inhibitors. shares compounds with Pol eta inh-1. Phenol red-HRP H2O2 redox cycling, absorbance 600 nm. 150 compounds, 40% hits
HEK293 tox = Secondary Assay for Inhibitors of Human Galactokinase (GALK): HEK-293 Cell Viability Assay. 170 compounds, 10% hits. AID 2547, 2010. HEK-293 viability, ATP luminescence (CellTiter-Glo), 24/48 h. shares compounds with Pol eta inh-1. Potency, µM (series often up to 46.1 µM), actives largely listed as inhibitors
Pol kappa inh-2 = qHTS for Inhibitors of Polymerase Kappa: Confirmatory Assay for Cherry-picked Compounds | shares compounds with Pol eta inh-1 | 920 compounds, 76% hits | purified Pol-kappa, fluorescent strand-displacement substrate | Potency, µM, hits mostly inhibitors | AID 720501, 2013
Pol eta inh-2 = qHTS for Inhibitors of Polymerase Eta: Confirmatory Assay for Cherry-picked Compounds; shares compounds with Pol eta inh-1; Pol eta primer extension, TAMRA/BHQ fluorescence, 10 min; Potency, µM, most hits filed as inhibitors; 2,600 compounds, 64% hits; AID 720502, 2013
Numbers stand for hits; n = inactive; u = inconclusive; x = no result shown; [ ] = another dose, or the depositor's remark. Sampled rows, rich in hits. Any-hit rate of the full collection: about 2.4%. Calls follow the shape of the dose curve; as a rule, active = well fitted curve in the direction sought with a large enough effect; inconclusive = small, poorly fitted or top-dose-only effect, or another doubt; inactive = no such curve, though single readings can be large; an effect the other way counts as inactive or inconclusive.

SMILES	TDP1 block	Pol eta inh-1	Pol kappa inh-1	Pol iota inh	Pol beta inh	Pol eta inh-2	others
C=CCOc1cccc(C2C(C(=O)c3ccco3)=C(O)C(=O)N2Cc2ccco2)c1 (stereo not drawn)	x	u	n	u	n	u
COc1ccc(-c2cn3cccnc3n2)cc1NC(=O)Nc1cc(C)ccc1C	x	79.4µM	n	u	n	u	Pol kappa inh-2=15
O=C(Nc1nnc(S(=O)(=O)N2CCc3ccccc32)s1)c1ccccc1	n	n	n	n	n	x
COc1ccccc1Cc1nc2ccccc2nc1SCC(=O)Nc1cccc(Cl)c1C	n	n	n	n	n	x
c1ccc(-c2nnnn2-c2ccccc2)cc1	x	n	n	n	n	x
N#Cc1ccc(C(=O)N(Cc2ccco2)Cc2cccs2)cc1	n	x	n	n	x	x
O=C(O)c1ccccc1NC(=S)NC(=O)c1sc2ccccc2c1Cl	n	n	n	n	n	x
CSc1cccc(N2CC(C(=O)N(CC(C)C)c3c(N)n(Cc4ccccc4)c(=O)[nH]c3=O)CC2=O)c1 (stereo not drawn)	x	25µM	u	u	x	u
CC(C)c1ccc(NS(=O)(=O)c2ccc3[nH]cc(C(=O)NCC4CCCO4)c(=O)c3c2)cc1 (stereo not drawn)	x	89.1µM	n	79.4µM	31.6µM	u	Pol kappa inh-2=37.7
O=C(O)c1cccc(-n2cccc2/C=C2/NC(=O)N(Cc3ccccc3F)C2=O)c1	2.82µM	20µM	u	31.6µM	10µM	u
Cc1ccc(/C=C2\C(=N)N3N=C(CC(=O)N4CCCCC4)SC3=NC2=O)cc1	n	u	u	u	n	19
Cc1ccc(NC(=O)c2c(NC(=O)C(F)(F)F)sc3c2CCCCC3)cc1	n[12.3 µM]	50.1µM	u	u	u	u
COc1ccccc1C=C1SC(=S)NC1=O	x	u	n	u	x	x
CC(C)NS(=O)(=O)c1ccc2[nH]c3nc(SCC(=O)Nc4ccc(F)c(F)c4)nnc3c2c1	x	x	79.4µM	79.4µM	x	u
COc1ccc(C)c2sc(NC(=O)c3ccc(S(=O)(=O)N4CCOCC4)cc3)nc12	n	n	n	n	n	x
Cn1nnnc1SCC1=C(C(=O)O)N2C(=O)C(NC(=O)C3CC3c3ccccc3)C2SC1 (stereo not drawn)	n	14µM	u	14µM	32µM	48	Pol kappa inh-2=67
O=C1c2cccc3cccc(c23)C(=O)N1/N=C/c1ccc(O)cc1O	n	u	n	n	u	x
COc1ccc(C2Nc3ccccc3C(=O)N2c2ccc(F)cc2)cc1COc1ccc(NC(C)=O)cc1 (stereo not drawn)	n	x	n	n	x	x
O=C1CCC2=C1C1(CCCC1)N=C(Nc1nc3ccccc3o1)N2	x	x	x	x	x	x	HEK293 tox=n
Cc1cccc(OCC(=O)N/N=C/c2sc(=O)n(Cc3cccc(C(=O)O)c3)c2Cl)c1	n	n	n	n	n	x
CN(Cc1ccco1)c1ccnc(-c2ccccc2C(F)(F)F)n1	x	x	n	x	x	x
Oc1ccc(/C=N/N(c2ccccc2)c2ccccc2)cc1O	n	n	u	u	n	x
CCOC(=O)c1ccc2c(c1)[C@@H]1C=CC[C@@H]1[C@H](c1cccc(OC)c1OC)N2	x	n	n	u	n	x
O=C(O)c1cc(Cl)ccc1-c1ccc(/C=C/c2cc(C(F)(F)F)[nH]c(=O)n2)o1	n	50µM	u	u	n	38
O=C(O)CCCC(=O)Nc1ccc(N2CCCC2)cc1	n	13µM	35µM	u	n	48
SMILES	TDP1 block	Pol eta inh-1	Pol kappa inh-1	Pol iota inh	Pol beta inh	Pol eta inh-2	others
O=C(O)c1cc(Nc2cc(Cl)c3nonc3c2[N+](=O)[O-])ccc1O	x	25µM	n	u	n	48	Pol kappa inh-2=67
Cc1ccccc1NS(=O)(=O)c1ccc2[nH]cc(C(=O)N3CCCCC3)c(=O)c2c1	22µM	45µM	n	u	u	76
Cc1ccc(C)c(Cn2c3ccccc3c3cnn(CC(=O)NC4CCC(C)CC4)c(=O)c32)c1 (stereo not drawn)	n	n	n	u	n	x
C=CCN(CC=C)CC(=O)Nn1c(C)ccc1C	x	20µM	u	u	x	u
CC1=C(C(=O)Nc2cccnc2)C(c2ccc(Cl)cc2)n2nc(-c3ccccc3)nc2N1 (stereo not drawn)	n	n	n	n	n	x
Cc1cc[n+](-c2[nH]c(=O)sc2/C=N/NC([S-])=Nc2ccccc2)cc1	n	22.4µM	79.4µM	22.4µM	n	75.7
Cc1c(Cl)cnc(NC(=O)COC(=O)c2ccncc2)c1Cl	n	25.1µM	n	50.1µM	x	x	Pol kappa inh-2=u
Cc1c(P(=S)(c2ccccc2)c2ccccc2)c2ccccc2n1C(=O)Cc1ccccc1	n	x	x	x	x	x
O=C(Nc1ccc(S(=O)(=O)Nc2nccs2)cc1)c1ccc(=O)[nH]c1	u	20µM	u	u	50.1µM	42.6	Pol kappa inh-2=67
CC1CCc2nc(-c3cc4c(ccc5ccccc54)oc3=O)sc2C1 (stereo not drawn)	n	x	n	u	x	x
Cn1c2ccccc2c(=O)n2c(=O)c3ccccc3cc12	n	x	x	x	n	x	GALK inh confirm=10.6µM;GALK redox cs=9.43µM;HEK293 tox=n
N#C/C(=C/c1ccc(-c2ccc(C(=O)O)c(Cl)c2)o1)C(=O)NCC1CCCO1 (stereo not drawn)	x	10µM	u	u	u	u
CCOC(=O)C1=C(COC(=O)COc2ccccc2C=O)NC(=O)NC1C (stereo not drawn)	n	12.6µM	u	u	x	75.7
CC(=O)N(\C=C/C=C/C=C1\Sc2ccccc2C1=O)c1ccccc1	n	79µM	25µM	u	20µM	u	Pol kappa inh-2=75
CC1=C(C(N)=O)C(c2cccs2)n2nc(-c3cccc(Cl)c3)nc2N1 (stereo not drawn)	n	n	n	n	n	x	GALK inh confirm=u;GALK redox cs=n;HEK293 tox=n
